Reference: PubChem BioAssay AID1851 (National Center for Advancing Translational Sciences (NCATS), 2009)
Hit rate of the full screen: of about 16,000 compounds, about 5,100 (32%) were called active. Not shown: some 25% with an inconclusive outcome. The call rests on the fitted dose curve; in most records, active means well fitted curve in the direction sought with a large enough effect; inconclusive means small, poorly fitted or top-dose-only effect, or effect the other way; inactive means no such curve, though single readings can be large or run the other way. The list shows a part of the results.

Molecular target: Cytochrome P450 3A4 (Homo sapiens) (UniProt P08684)
Sequence (P08684 whole entry, looked up): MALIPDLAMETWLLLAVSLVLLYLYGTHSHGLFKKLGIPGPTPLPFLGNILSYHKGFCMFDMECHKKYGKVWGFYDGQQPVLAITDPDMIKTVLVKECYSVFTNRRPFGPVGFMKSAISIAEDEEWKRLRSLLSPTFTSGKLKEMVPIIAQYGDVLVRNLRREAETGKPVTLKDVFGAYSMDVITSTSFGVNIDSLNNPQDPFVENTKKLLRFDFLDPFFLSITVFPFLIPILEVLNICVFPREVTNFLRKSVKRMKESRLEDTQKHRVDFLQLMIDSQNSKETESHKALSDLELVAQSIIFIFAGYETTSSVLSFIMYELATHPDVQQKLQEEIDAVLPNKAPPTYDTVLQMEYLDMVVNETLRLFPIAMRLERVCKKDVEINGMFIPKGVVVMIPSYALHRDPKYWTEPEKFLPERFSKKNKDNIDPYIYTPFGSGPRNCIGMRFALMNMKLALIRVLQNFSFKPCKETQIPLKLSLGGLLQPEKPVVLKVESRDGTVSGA
Assay: Cytochrome panel assay with activity outcomes
Conditions: recombinant CYP, pro-luciferin dealkylation, luminescence, p450-cyp3a4; series mostly up to 57.1 µM
On the % scale 0 is the no-effect control and ±100 the full control effect.

Compound	AC50	activity, negative = inhibition
CC(C)CNC(=O)CCCc1c[nH]c2ccccc12		14.6% [at 2.29 µM] (inactive)
CN1CCN(CC(=O)N2c3ccccc3C(=O)Nc3cccnc32)CC1	inactive	
CN(C)S(=O)(=O)Nc1ccccn1		-8.58% [at 11.4 µM] (inactive)
COc1cccc(-c2cc(=O)c3ccccc3o2)c1N	7.94 µM (active)	
Cc1ccc(NC(=O)CCN2C(=O)c3ccncc3C2=O)cc1	8.91 µM (active)	
CCC(Sc1nc2n[nH]c(C)c2c(=N)n1-c1cccc(Cl)c1)C(=O)NCCOC (centres undefined)	2.82 µM (active)	
CC(C)NC[C@H](O)c1cc(O)cc(O)c1	inactive	
Cc1ccc(C(=O)N/C(=C/C=C/c2ccccc2)C(=O)NCc2ccco2)cc1	5.01 µM (active)	
O=C1CC[C@H](NC(=O)c2ccccc2)C(=O)N1		-12.3% [at 11.4 µM] (inactive)
CCCCSc1ccc2nc(-c3ccc(C#N)cc3)cn2c1		20.1% [at 2.29 µM] (inactive)
C/C(CC/C(C)=N/O)=N/O		-10.6% [at 11.4 µM] (inactive)
COc1ccc(C2N=C(N)N=C(N)N2c2ccccc2OC)cc1OC (centres undefined)		-8.43% [at 2.29 µM] (inactive)
COc1ccccc1CNc1cc(-c2ccoc2)ncn1	15.8 µM (active)	
O=C(O)[C@H](Cc1c[nH]c2ccccc12)N1C(=O)c2ccccc2C1=O		-3.21% [at 11.4 µM] (inactive)
CCCN(CCC)C(=O)[C@@H](CCC(=O)O)NC(=O)c1ccccc1	inactive	
Cc1cc2c(cc1S(N)(=O)=O)S(=O)(=O)CCC2	inactive	
CCn1c(SCC(=O)N/N=C/C=C\c2ccccc2[N+](=O)[O-])nnc1-c1ccccc1	12.6 µM (active)	
N#Cc1c(NC(=O)CCC(=O)O)ccc2ccccc12		-1.16% [at 11.4 µM] (inactive)
O=S(=O)(c1ccccc1)N1CCC[C@@]2(CCN(Cc3nccs3)C2)C1	3.16 µM (active)	
CC(C)c1cccc2cc3c(nc12)-c1cccc(=O)n1C3	15.8 µM (active)	

Compound	AC50	activity, negative = inhibition
O=c1nc(-c2ccccc2)n(-c2ccccc2)c2ncccc12	inactive	
COCC(=O)N1CCC2(CCCN(C(=O)Nc3cccc(F)c3)C2)CC1	inactive	
CCOC(=O)Nc1ccc(C(=O)Oc2ccccc2)c(O)c1	inactive	
O=C(N/N=C/C=C/c1ccccc1)c1cc2c(ccc3ccccc32)o1	inactive	
COc1ccc(CNc2ncncc2-c2ccc(N(C)C)cc2)c(OC)c1	0.2 µM (active)	
CCC(C)(C)n1nnnc1C(C(C)C)N(Cc1ccco1)Cc1cc2cc3c(cc2[nH]c1=O)OCO3 (centres undefined)	1 µM (active)	
NCC(=O)Nc1ccccc1		-12.7% [at 11.4 µM] (inactive)
Clc1ccccc1-c1nc(Nc2ccncc2)c2ccccc2n1	3.98 µM (active)	
CC(=O)N[C@H](Cc1ccc(O)cc1)C(=O)O		-12.2% [at 11.4 µM] (inactive)
CCOC(=O)c1ccc(CNC(=O)C2CCCCC2C(=O)OCC(F)(F)F)o1 (centres undefined)	inactive	
Cc1cc(NC(=O)Nc2ccc3c(ccn3C)c2)sn1	12.6 µM (active)	
OCCN1CCN(C(=S)c2ccc(Br)cc2)CC1	inactive	
COc1ccc2[nH]cc(CCNc3ncncc3-c3cccnc3)c2c1	0.794 µM (active)	
Cc1sc(=NC(=O)c2ccco2)n(C)c1-c1ccc(F)cc1	inactive	
CCOCCCN1C(=O)CN(C2CCCCCC2)C(=O)C1c1ccc(OC)cc1 (centres undefined)	12.6 µM (active)	
CN(C)c1ncc2nc(-c3ccc(Cl)cc3)c(=O)n(C[C@H]3CCCO3)c2n1	inactive	
CC[C@H](C)[C@@H]1O[C@]2(CC[C@@H]1C)C[C@H]1C[C@H](CC=C(C)[C@@H](O[C@@H]3C[C@H](OC)[C@H](O[C@@H]4C[C@H](OC)[C@H](O)[C@H](C)O4)[C@H](C)O3)[C@@H](C)C=CC=C3CO[C@@H]4[C@@H](O)C(C)=C[C@@H](C(=O)O1)[C@]34O)O2		-24.7% [at 25.6 µM] (inactive)
O=S(=O)(c1ccccc1)N1CCC[C@@]2(CCN(C(c3ccccc3)c3ccccc3)C2)C1	3.16 µM (active)	
Nc1ncnc2c1ncn2CCCCC(=O)O		-8.48% [at 11.4 µM] (inactive)
CN(C)c1ncc2nc(-c3ccc(Cl)cc3)c(=O)n(Cc3cccs3)c2n1	inactive	

Compound	AC50	activity, negative = inhibition
Cc1ccc(NC(=O)C(C)N2C(=O)C3C4CC(C(Br)C4Br)C3C2=O)cc1 (centres undefined)	5.62 µM (active)	
CCN1CCN(c2nc(C)c3c(n2)CCCC3=O)CC1	inactive	
Clc1ccc(CSc2nnc(-c3cccnc3)o2)cc1	3.16 µM (active)	
COc1ccc(NC(=O)N2CCCC3(CCN(S(C)(=O)=O)CC3)C2)cc1	31.6 µM (active)	
CCOC(=O)CCN1C(=O)[C@H]2[C@H]3[C@H](O)[C@H](O)C/C(=N/OC[C@@H](O)COCc4ccco4)[C@@H]3CC[C@@H]2C1=O		-16.7% [at 11.4 µM] (inactive)
Cc1ccc(-n2nnnc2-c2cnc3ccc(Cl)cc3c2-c2ccccc2)cc1	5.62 µM (active)	
c1ccc(Cn2c(CN3CCCC3)nc3ccccc32)cc1		-12.3% [at 2.29 µM] (inactive)
C=CCSc1nn2c(=O)c3ccccc3nc2s1	20 µM (active)	
COCC(C)NCc1cccc(C)c1 (centres undefined)	inactive	
COc1ccc(N2CCN(S(=O)(=O)c3ccc4c(c3)CCCC4)CC2)c([N+](=O)[O-])c1	4.47 µM (active)	
CCN1C(=O)C2(SC(NC(C)=O)=NN2C(C)=O)c2cc(C)ccc21 (centres undefined)	inactive	
Cc1ccc(S(=O)(=O)O[C@@H]2[C@H]([C@@H]3COC(C)(C)O3)O[C@H]3OC(C)(C)O[C@@H]32)cc1		-4.72% [at 11.4 µM] (inactive)
CC1=c2c(oc3cc(O)c(Nc4c(C)cc(O)cc4O)c(C)c23)=CC(=O)C1=Nc1c(C)cc(O)cc1O		-19.4% [at 11.4 µM] (inactive)
CCCc1ncc(C[n+]2ccccc2C)c(N)n1		-0.453% [at 25.6 µM] (inactive)
Cc1ccc(S(=O)(=O)N[C@@H](CCc2ccccc2)CC(=O)C(C)(C)C)cc1	1.58 µM (active)	
COc1ccccc1CN1CCC2(CC1)CCN(C(=O)c1cccn1C)CC2	inactive	
O=C(O)c1ccccc1-c1ccccc1C(=O)Nc1ccc2c(c1)Cc1ccccc1-2		-22.9% [at 11.4 µM] (inactive)
COC(=O)c1ccc(C(=O)OC)c(NC(=S)N2CCN(c3ccccc3)CC2)c1	7.94 µM (active)	
COc1ccccc1-c1ccc2ncnc(N3CCN(C)CC3)c2c1	3.16 µM (active)	
